Bioassay records (PubChem BioAssay)
AmpC inh detg – blocks E. coli AmpC beta-lactamase in detergent assay | P00811 | AmpC hydrolysis of nitrocefin, absorbance 480 nm, 0.01% Triton | Potency, µM (titrated, usually from 114 µM), inactives show top-dose activity change, negative = inhibition, hits mostly inhibitors | 370,000 compounds, 0.041% hits;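 also: 0% = no-compound wells and -100% = no-enzyme wells; nearly all actives have a fitted effect of over 25% in size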
Target sequence (P00811 whole entry, looked up): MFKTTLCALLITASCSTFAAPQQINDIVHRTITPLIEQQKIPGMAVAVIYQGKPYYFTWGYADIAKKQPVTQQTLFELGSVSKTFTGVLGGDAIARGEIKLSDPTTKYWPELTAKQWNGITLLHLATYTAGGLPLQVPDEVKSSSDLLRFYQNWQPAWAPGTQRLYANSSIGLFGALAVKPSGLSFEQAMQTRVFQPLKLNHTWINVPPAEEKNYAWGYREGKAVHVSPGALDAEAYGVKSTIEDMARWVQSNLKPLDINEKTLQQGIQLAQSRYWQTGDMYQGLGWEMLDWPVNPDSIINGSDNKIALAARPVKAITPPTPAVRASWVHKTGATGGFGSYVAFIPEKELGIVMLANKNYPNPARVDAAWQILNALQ
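AmpC (5.3 nM in the dispensed reagent) in 20 mM phosphate pH 7.0 with 0.01% (detergent screen) or 0.0001% Triton X-100 was preincubated with compounds for 15 min at room temperature. Nitrocefin was then added from an 800 uM solution, and hydrolysis was followed at 480 nm.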
Vaccinia Venus – vaccinia inhibition (Venus reporter) | Potency, µM (top dose mostly 36.5 µM), inactives show at the top dose activity change, negative = inhibition, actives largely listed as inhibitors | Vaccinia virus Venus reporter expression, fluorescence | 330,000 compounds, 0.46% hits | AID 720580; calls by dose curve; tested in A549 cells; also: % is scaled to controls: 0 for no effect and ±100 for the full control effect; nearly all actives have a fitted effect of over 30% in size
Vaccinia mCherry – vaccinia inhibition (mCherry reporter); Potency, µM (titrated, usually from 36.5 µM), for inactives: top-dose activity change, negative = inhibition, hits mostly inhibitors; AID 720579; 310,000 compounds, 0.63% hits; Vaccinia virus mCherry reporter infection, fluorescence; calls by dose curve; tested in A549 cells; also: % is scaled to controls: 0 for no effect and ±100 for the full control effect; nearly all actives have a fitted effect of over 35% in size
SARS PLpro yeast – SARS-CoV PLP inhibition in yeast; S. cerevisiae expressing SARS-CoV PLpro, growth rescue; Potency, µM (titrated, usually from 32.9 µM), for inactives: at the top dose activity, positive = growth rescue, most hits filed as activators; 330,000 compounds, 0.19% hits; calls by dose curve; also: 0% is about no effect; nearly all actives have a fitted effect of over 55% in size
AmpC inh no detg – inhibitors of E. coli AmpC beta-lactamase without detergent; 330,000 compounds, 0.52% hits; P00811; AmpC nitrocefin hydrolysis, absorbance 480 nm, 0.0001% Triton; AID 485341; Potency, µM (highest dose often 57.1 µM), for the others: top-dose activity change, negative = inhibition, usual class: inhibitors;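 also: plate controls were no compound for no effect and no enzyme for full effect; nearly all actives have a fitted effect of over 20% in size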
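20 mM phosphate pH 7.0 + 0.01% (detergent screen) or 0.0001% Triton X-100; 5.3 nM AmpC reagent; cpd preinc 15 min RT; nitrocefin (800 uM stock) to start; A480 q20 s × 4 min; Activity was normalised to no-enzyme and no-compound control wells.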
* = called active by the depositor. Hits are enriched below; roughly 1.3% of the tested compounds scored in any of these assays. Unless noted, calls follow the shape of the dose curve; as a rule, active = well fitted curve in the direction sought with a large enough effect; inconclusive = small, poorly fitted or top-dose-only effect, or another doubt; inactive = no such curve, though single readings can be large; an effect the other way counts as inactive or inconclusive. Potency is read from the fitted curve at half-maximal effect.

Results for O=C(c1cccc(N2CCCC2=O)c1)N1CCC(Oc2cccc(CN3CCN(c4ccccn4)CC3)c2)CC1 ?
Vaccinia Venus: -15%; Vaccinia mCherry: inconclusive

What do the screens show for `CCN(CC)c1ccc(CNCCc2ccc(F)cc2)cc1`?
AmpC inh detg: -2%; Vaccinia Venus: -8%; Vaccinia mCherry: 10µM*; SARS PLpro yeast: 1%; AmpC inh no detg: -37%

Results for COCC1CCCN(Cc2ccc3c(c2)CN(C(=O)c2ccc(OC)nc2OC)CCO3)C1 (configuration not stated) ?
Vaccinia Venus: 6%; Vaccinia mCherry: -7%

What do the screens show for `COc1ccc(O)c(CN2CCC3(CCC(CNC(=O)c4ccco4)O3)CC2)c1` (configuration not stated)?
Vaccinia Venus: -11%; Vaccinia mCherry: -22%

How did COc1ccc2c(C)nc(Nc3nc(-c4ccccc4)cc(=O)[nH]3)nc2c1 do in these assays?
AmpC inh detg: -6%; Vaccinia Venus: 4µM*; Vaccinia mCherry: inconclusive; SARS PLpro yeast: 1%; AmpC inh no detg: 84%

Results for Cc1ccc(OCCn2c(C3CC(=O)N(Cc4ccccc4)C3)nc3ccccc32)cc1 (configuration not stated) ?
AmpC inh detg: inconclusive; Vaccinia Venus: -6%; Vaccinia mCherry: inactive; SARS PLpro yeast: -12%; AmpC inh no detg: 45µM*

How did COCCNC(=O)C1(C)CCCN(C(=O)c2cccc(C#N)c2)C1 (configuration not stated) do in these assays?
Vaccinia Venus: -5%; Vaccinia mCherry: 3%

How did O=C(N/N=C/c1cc(Br)cc(Br)c1O)c1ccncc1 do in these assays?
AmpC inh detg: 2%; Vaccinia Venus: inconclusive; Vaccinia mCherry: 7.9µM*; SARS PLpro yeast: -5%; AmpC inh no detg: -24%

What do the screens show for `Cc1ncc2c(c1CNC(=O)/C=C/c1cccs1)CCN(C(=O)C1CC(=O)OC13CCCCC3)C2` (configuration not stated)?
Vaccinia Venus: 9%; Vaccinia mCherry: -13%

How did CC(C)(CNC(=O)c1cnn(-c2ncc3c(n2)-c2ccccc2CCC3)c1C1CC1)N1CCOCC1 do in these assays?
Vaccinia Venus: -7%; Vaccinia mCherry: -17%

Results for N#CCC(=O)Nc1ccc(C(=O)OC(C(=O)Nc2cc(C(F)(F)F)ccc2Cl)c2ccccc2)cc1 (configuration not stated) ?
AmpC inh detg: 0%; Vaccinia Venus: -19%; Vaccinia mCherry: 0%; SARS PLpro yeast: -12%; AmpC inh no detg: 7.1µM*

What do the screens show for `CC(=O)NC1=CC(=O)c2nonc2C1=O`?
Vaccinia Venus: 1.8µM*; Vaccinia mCherry: 1.6µM*

How did N#CC(C#N)=C1C=CC=CN1/C(=C\c1ccco1)C(=O)c1ccc(Cl)cc1 do in these assays?
AmpC inh detg: -11%; Vaccinia Venus: 28µM*; Vaccinia mCherry: inconclusive; SARS PLpro yeast: 14%; AmpC inh no detg: -19%

What do the screens show for `COc1ccc(Cl)cc1C(Nc1cccnc1)c1ccc2cccnc2c1O` (configuration not stated)?
AmpC inh detg: 9%; Vaccinia Venus: inconclusive; Vaccinia mCherry: 3.5µM*; SARS PLpro yeast: -8%; AmpC inh no detg: -18%

What do the screens show for `CCCCCCN1C[C@@H](O)[C@H](n2cc(COC(=O)c3ccccc3)nn2)C[C@@H]1c1ccc(OC)cc1`?
Vaccinia Venus: -19%; Vaccinia mCherry: -14%

How did O=C(OC[C@H]1O[C@@H](OC(=O)c2cc(O)c(O)c(OC(=O)c3cc(O)c(O)c(O)c3)c2)[C@H](OC(=O)c2cc(O)c(O)c(OC(=O)c3cc(O)c(O)c(O)c3)c2)[C@@H](OC(=O)c2cc(O)c(O)c(OC(=O)c3cc(O)c(O)c(O)c3)c2)[C@@H]1OC(=O)c1cc(O)c(O)c(OC(=O)c2cc(O)c(O)c(O)c2)c1)c1cc(O)c(O)c(OC(=O)c2cc(O)c(O)c(O)c2)c1 do in these assays?
AmpC inh detg: inconclusive; Vaccinia Venus: 10µM*; Vaccinia mCherry: 5.6µM*; SARS PLpro yeast: 4%; AmpC inh no detg: inconclusive

What do the screens show for `COc1ccccc1-n1cc(C(=O)NCCN2Cc3ccccc3OC(c3ccsc3)C2)cn1` (configuration not stated)?
Vaccinia Venus: 0%; Vaccinia mCherry: -17%

How did CCN1CCCC1CNC(=O)c1cnn(-c2nccc(-c3cc4ccccc4o3)n2)c1C1CC1 (configuration not stated) do in these assays?
Vaccinia Venus: -23%; Vaccinia mCherry: -23%

How did Cc1ccc(C(=O)N/C(=C\c2ccc(-c3ccccc3[N+](=O)[O-])o2)C(=O)NCCCN(C)C)cc1 do in these assays?
AmpC inh detg: -7%; Vaccinia Venus: 10%; Vaccinia mCherry: -14%; SARS PLpro yeast: 2%; AmpC inh no detg: 62%

Results for COc1cccc(C2(CC(=O)N3CCC(c4nc5ccccc5o4)CC3)CC(=O)N(C)C2=O)c1 (configuration not stated) ?
Vaccinia Venus: -11%; Vaccinia mCherry: -17%

What do the screens show for `O=S(=O)(Nc1ccc(Br)cn1)c1ccc2ccccc2c1`?
AmpC inh detg: -9%; Vaccinia Venus: -23%; Vaccinia mCherry: -19%; SARS PLpro yeast: -2%; AmpC inh no detg: 7.1µM*

Results for Cn1ccc(C(=O)NCC2CCC3(CCN(Cc4cc(F)cc(F)c4)CC3)O2)n1 (configuration not stated) ?
Vaccinia Venus: 0%; Vaccinia mCherry: inactive

Results for COc1ccc2cc3c(N)nn(C(=O)C4CCC(C(C)(C)C)CC4)c3nc2c1 (configuration not stated) ?
AmpC inh detg: inconclusive; Vaccinia Venus: 14µM*; Vaccinia mCherry: inconclusive; SARS PLpro yeast: -8%; AmpC inh no detg: -19%

How did O=[N+]([O-])c1cc(S(=O)(=O)c2ccc(N3CCCCC3)c([N+](=O)[O-])c2)ccc1N1CCCCC1 do in these assays?
AmpC inh detg: 2%; Vaccinia Venus: -16%; Vaccinia mCherry: -22%; SARS PLpro yeast: 2%; AmpC inh no detg: 10µM*

What do the screens show for `Cc1ccc(-c2nc(=Nc3ccccc3)sn2-c2ccccc2)cc1`?
Vaccinia Venus: inconclusive; Vaccinia mCherry: 14µM*

How did COc1cc(/C=N\NC(=O)c2ccc(Cn3nc([N+](=O)[O-])c(Cl)c3C)o2)ccc1O do in these assays?
AmpC inh detg: 1%; Vaccinia Venus: 18µM*; SARS PLpro yeast: 7%; AmpC inh no detg: -18%

How did Cc1ccc2nc(SCC(=O)NCC3Cc4cccc(-c5nc(C)cnc5C)c4O3)[nH]c2c1 (configuration not stated) do in these assays?
Vaccinia Venus: 0%; Vaccinia mCherry: -11%

How did CC1CCC(C(C)C)C(OC(=O)Cn2c(-c3ccc(Br)cc3)[n+](C)c3ccccc32)C1 (configuration not stated) do in these assays?
AmpC inh detg: -3%; Vaccinia Venus: 13µM*; Vaccinia mCherry: 11µM*; SARS PLpro yeast: -1%; AmpC inh no detg: 107%

What do the screens show for `COc1cc2c(cc1OC)CN(Cc1cc(=O)oc3cc(C)c(Cl)cc13)CC2`?
AmpC inh detg: -11%; Vaccinia Venus: 1%; Vaccinia mCherry: -15%; SARS PLpro yeast: 6%; AmpC inh no detg: 10µM*

What do the screens show for `CC(C)=CCOc1cc2oc(=O)ccc2cc1O`?
Vaccinia Venus: -5%; Vaccinia mCherry: -16%

Results for O=C(c1ccco1)N1CCN=C1SCc1ccc(F)cc1 ?
AmpC inh detg: inconclusive; Vaccinia Venus: 4%; Vaccinia mCherry: inactive; SARS PLpro yeast: 0%; AmpC inh no detg: 8.9µM*
